The values below come from PubChem BioAssay (NCATS).

The nature of test [1]: qHTS assay for small molecule antagonists of peroxisome proliferator-activated receptor delta signaling (AID 588535; active = well fitted inhibition curve with a large enough effect in the signal ratio, with a control signal flat, not every such curve was filed as active; the % refers to the signal ratio;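 for max response: cells co-treated with a PPAR-delta agonist as stimulator during compound exposure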). To be noted: HEK293T PPARd-UAS-bla, beta-lactamase FRET ratio, 18 h; 460 nm channel. The procedure, abridged: (§1)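 GeneBLAzer PPAR-delta-UAS-bla HEK293T cells in medium with 2% charcoal/dextran FBS were preincubated 5 hrs at 37 C, then given compounds, incubated 18 hrs at 37 C, and read by CCF4 beta-lactamase fluorescence; IC50 from Hill fits.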

Test [2] has as its target Peroxisome proliferator-activated receptor delta (Homo sapiens) (UniProt Q03181). Described as above. The settings on record: HEK293T PPARd-UAS-bla, beta-lactamase FRET ratio, 18 h; series mostly up to 76.7 µM. A digest of the protocol: as §1
Test [3] concerns the target Estrogen receptor (Homo sapiens) (UniProt P03372). The experiment in a line: qHTS assay for small molecule agonists of estrogen receptor alpha signaling (AID 588514; calls by dose curve;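 note: 0% = vehicle only and 100% = reference agonist; nearly all actives have a fitted effect of over 70% in size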). The settings on record: ER-alpha-UAS-bla HEK293, beta-lactamase ratio, 18 h, percent of full estradiol response, vehicle zero; series mostly up to 76.8 µM. A digest of the protocol: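 Reporter-gene assay. […] controls beta-lactamase in HEK 293 GripTite cells; after 18 hrs with compound, CCF4 substrate is added for 2 hrs and fluorescence is read.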

The target in test [4] is ATP-dependent 6-phosphofructokinase (Trypanosoma brucei brucei) (UniProt O15648). The experiment in a line: qHTS Assay to Find Inhibitors of T. brucei phosphofructokinase: hit validation (AID 492961).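 Note: luminescence reports ADP formed as PFK phosphorylates fructose-6-phosphate with ATP; % is set by controls: 0 for no effect and ±100 for the full control effect.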 To be noted: T. brucei PFK, ADP-Glo luminescence; series mostly up to 51.4 µM. The procedure, abridged:
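PFK 1.25 nM, F6P 0.5 mM, ATP 0.1 mM, MgCl2 5 mM, 0.1 M TEA pH 8.0, Tween20 0.01%, BSA 0.1%; 45 min RT. ADP-Glo two-step detection, luminescence. qHTS titration; curve fitting with curve-class categorization.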

A short description of test [5]: qHTS profiling for inhibitors of Plasmodium falciparum proliferation (AID 504749).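 For activity, negative = inhibition: 0% = DMSO vehicle and full inhibition = artemisinin control.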 For all read-outs here: nearly all actives have a fitted effect of over 60% in size. Note: potency is the fitted concentration of half-maximal effect. The settings on record: P. falciparum in erythrocytes, SYBR Green DNA, 72 h; for activity, negative = inhibition: at 12.8 µM (top of the series). The procedure, abridged: (§2)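 P. falciparum-infected erythrocytes (0.3% parasitemia, 2.5% hematocrit final) were exposed to compounds for 72 h at 37 C in 5% CO2, then lysed with SYBR Green buffer overnight at room temperature; parasite DNA fluorescence was normalized to artemisinin and DMSO controls.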
(In general: In qHTS, concentration-response curves come from the screen itself.)

For test [6], the system named is 7G8. Described as above. The settings on record: P. falciparum in erythrocytes, SYBR Green DNA, 72 h; series mostly up to 28.7 µM. The procedure, abridged: as §2
Test [7] concerns AS120. Described as above. The settings on record: P. falciparum in erythrocytes, SYBR Green DNA, 72 h; series mostly up to 28.7 µM. The procedure, abridged:
as §2

For test [8], the system named is ATS189. The test is described as above. The settings on record: P. falciparum in erythrocytes, SYBR Green DNA, 72 h; series mostly up to 28.7 µM. A digest of the protocol:
as §2

Test [9] relates to CP191. The test is described as above. To be noted: P. falciparum in erythrocytes, SYBR Green DNA, 72 h; series mostly up to 28.7 µM. The procedure, abridged:
as §2

Test [10] relates to CP237. Described as above. To be noted: P. falciparum in erythrocytes, SYBR Green DNA, 72 h; series mostly up to 28.7 µM. The procedure, abridged:
as §2

Test [11] relates to CP266. The description is as above. To be noted: P. falciparum in erythrocytes, SYBR Green DNA, 72 h; series mostly up to 28.7 µM. A digest of the protocol:
as §2

Test [12] has as its system Dd2. Described as above. The settings on record: P. falciparum in erythrocytes, SYBR Green DNA, 72 h; series mostly up to 28.7 µM. The procedure, abridged: as §2
Test [13] deals with ECU. The description is as above. To be noted: P. falciparum in erythrocytes, SYBR Green DNA, 72 h; series mostly up to 28.7 µM. A digest of the protocol:
as §2

Test [14] relates to GB4. The test is described as above. The settings on record: P. falciparum in erythrocytes, SYBR Green DNA, 72 h; series mostly up to 28.7 µM. The procedure, abridged:
as §2

Test [15] has as its system HB3. The test is described as above. To be noted: P. falciparum in erythrocytes, SYBR Green DNA, 72 h; series mostly up to 28.7 µM. A digest of the protocol: as §2
Test [16] deals with P94_40. The description is as above. The settings on record: P. falciparum in erythrocytes, SYBR Green DNA, 72 h; series mostly up to 28.7 µM. A digest of the protocol: as §2
Test [17] has as its system TAB109. The test is described as above. To be noted: P. falciparum in erythrocytes, SYBR Green DNA, 72 h; series mostly up to 28.7 µM. The procedure, abridged: as §2
For test [18], the system named is TAB113. Described as above. To be noted: P. falciparum in erythrocytes, SYBR Green DNA, 72 h; series mostly up to 28.7 µM. The procedure, abridged: as §2
Test [19] has as its system W2. The description is as above. To be noted: P. falciparum in erythrocytes, SYBR Green DNA, 72 h; series mostly up to 28.7 µM. The procedure, abridged: as §2
Test [20] in a line: qHTS Assay for Identification of Small Molecule Agonists for Hypoxia Response Element Signaling Pathway (AID 914; active = well fitted activation curve with a large enough effect in the signal ratio, with a control signal flat, not every such curve was filed as active; the % refers to the signal ratio; note: potency is the fitted concentration of half-maximal effect; for activation: % of control where 0% means no effect). To be noted: ME-180 (cervical carcinoma) HRE-bla reporter, beta-lactamase ratio, CoCl2, 17 h; activation: stronger effect = higher value. The procedure, abridged:
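HRE-bla ME-180 cells with beta-lactamase reporter under hypoxia response element, compounds with EC50 CoCl2 for 17 hours at 37 C. CCF4 substrate, 460nm/530nm emission ratio gave %Activity; AC50 from titration series.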

“And” between values parts separate entries of the source, which are not always exact repeats. Equal values may be shown once. Records with an inconclusive call do not appear. The source made the active and inactive calls. Unless noted, calls come from the whole dose curve; as a rule, active = well fitted curve in the direction sought with a large enough effect; inconclusive = small, poorly fitted or top-dose-only effect, or another doubt; inactive = no such curve, though single readings can be large; an effect the other way counts as inactive or inconclusive.

Chain of Peroxisome proliferator-activated receptor delta (Homo sapiens) (Q03181 whole entry, looked up): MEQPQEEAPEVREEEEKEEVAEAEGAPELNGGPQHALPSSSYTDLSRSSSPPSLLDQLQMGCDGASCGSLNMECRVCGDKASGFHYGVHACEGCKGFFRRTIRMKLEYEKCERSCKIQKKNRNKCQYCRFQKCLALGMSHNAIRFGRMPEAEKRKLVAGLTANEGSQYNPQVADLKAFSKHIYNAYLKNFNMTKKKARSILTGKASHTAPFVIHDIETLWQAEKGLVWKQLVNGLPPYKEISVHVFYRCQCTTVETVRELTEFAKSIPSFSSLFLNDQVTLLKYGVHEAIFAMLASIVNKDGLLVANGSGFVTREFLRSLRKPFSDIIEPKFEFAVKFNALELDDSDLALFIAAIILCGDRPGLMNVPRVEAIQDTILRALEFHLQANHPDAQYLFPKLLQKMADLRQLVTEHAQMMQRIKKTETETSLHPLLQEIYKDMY
Chain of Estrogen receptor (Homo sapiens) (P03372 whole entry, looked up): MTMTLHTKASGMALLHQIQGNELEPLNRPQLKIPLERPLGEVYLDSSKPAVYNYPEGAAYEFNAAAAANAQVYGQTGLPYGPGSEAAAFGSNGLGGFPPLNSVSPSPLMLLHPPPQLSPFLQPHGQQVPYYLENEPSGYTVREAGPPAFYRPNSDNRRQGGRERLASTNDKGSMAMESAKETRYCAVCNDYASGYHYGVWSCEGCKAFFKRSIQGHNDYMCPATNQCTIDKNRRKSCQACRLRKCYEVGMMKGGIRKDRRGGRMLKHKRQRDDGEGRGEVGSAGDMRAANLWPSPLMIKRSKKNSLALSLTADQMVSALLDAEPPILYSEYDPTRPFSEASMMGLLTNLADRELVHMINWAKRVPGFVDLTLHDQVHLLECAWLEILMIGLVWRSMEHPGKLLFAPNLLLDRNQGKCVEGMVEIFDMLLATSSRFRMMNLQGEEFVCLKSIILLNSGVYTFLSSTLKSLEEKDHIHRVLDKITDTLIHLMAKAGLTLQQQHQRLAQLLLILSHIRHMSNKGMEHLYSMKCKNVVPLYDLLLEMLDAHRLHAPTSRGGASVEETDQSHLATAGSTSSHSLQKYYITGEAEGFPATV
Chain of ATP-dependent 6-phosphofructokinase (Trypanosoma brucei brucei) (O15648 whole entry, looked up): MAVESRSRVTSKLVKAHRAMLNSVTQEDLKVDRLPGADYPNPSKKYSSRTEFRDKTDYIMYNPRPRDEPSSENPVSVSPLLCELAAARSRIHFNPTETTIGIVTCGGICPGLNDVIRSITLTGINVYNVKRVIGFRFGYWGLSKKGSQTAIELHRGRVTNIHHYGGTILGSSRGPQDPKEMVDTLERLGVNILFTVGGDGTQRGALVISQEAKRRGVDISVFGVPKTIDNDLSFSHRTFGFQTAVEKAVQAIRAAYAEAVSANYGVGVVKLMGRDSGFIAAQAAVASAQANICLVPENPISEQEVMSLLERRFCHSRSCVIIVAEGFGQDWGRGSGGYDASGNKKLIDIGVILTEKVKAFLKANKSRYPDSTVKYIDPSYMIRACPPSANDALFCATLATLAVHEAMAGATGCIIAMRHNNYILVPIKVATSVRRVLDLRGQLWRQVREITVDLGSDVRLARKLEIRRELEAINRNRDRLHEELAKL

In the case of `O=Cc1ccc(Cl)c(Cl)c1`, the max response in [1] came to 20.6%. The result in [2] was inactive.

For `ClC1=C(Cl)C(Cl)(Cl)C(Cl)=C1Cl`, the outcome in test [3] was inactive.

On to `CO[C@H]1/C=C/O[C@@]2(C)Oc3c(C)c(O)c4c(O)c(c5c(c4c3C2=O)NC2(CCN(CC(C)C)CC2)N=5)=NC(=O)/C(C)=C\C=C\[C@H](C)[C@H](O)[C@@H](C)[C@@H](O)[C@@H](C)[C@H](OC(C)=O)[C@@H]1C`, for which the Potency entry in test [4] and in test [11] was “inactive” throughout. The outcome in [3] was inactive. The Potency is 4.47 µM (active) in test [5] (parasite line B); 7.08 µM (active) in [6]; 12.6 µM (active) in test [7]; 5.01 µM (active) in test [8]; 8.91 µM (active) in [9]; 10 µM (active) in [10]. Besides, the Potency in test [12] is 7.94 µM (active); in [13] it was 7.94 µM (active); in [14] it was 12 µM (active); in test [15], 11.2 µM (active); in test [16], 8.91 µM (active); in [17], 11.2 µM (active). The Potency is 7.94 µM (active) in test [18] and 4.78 µM (active) in test [19].

As for `O=C=Nc1ccc(Cc2ccc(N=C=O)cc2)cc1`, the max response in test [1] was -20% and 23.7%. In addition, in [2], the outcome was inactive.

On to `O=C1OC2(c3cc(Br)c(O)c(Br)c3Oc3c2cc(Br)c(O)c3Br)c2c(Cl)c(Cl)c(Cl)c(Cl)c21`, for which, in test [3], the result was inactive.

With `COCCCNc1nc2c(c(=O)[nH]c(=O)n2C)n1CC(O)COc1ccccc1` (stereo not drawn), in test [20], the activation is -6.56% (inactive).

For the molecule `C[C@H](O)[C@@H]1C(=O)N2C(C(=O)O)=C(SCCN=CN)C[C@@H]12`, the Potency result in test [4], in test [6], in test [7], in test [8], in test [9] and in test [10] was “inactive” each time. Further, the Potency result in test [11], in [12], in test [13], in test [14], in test [15] and in [16] was “inactive” throughout. Besides, the Potency result in test [17], in [18] and in test [19] was “inactive” each time. The activity, negative = inhibition was 7.64% (inactive) in test [5] (parasite line A) and 5.5% (inactive) in test [5] (parasite line B).

For the molecule `C=CCn1c(=S)[nH]c2nc3c(cc2c1=O)COC(C)(C)C3`, in test [20], the activation was -5.87% (inactive).

Take `CCOC(=O)c1cc2c(=O)n3cccc(C)c3nc2n(C)c1=N`: the Potency in test [20] is 6.31 µM (active).
